SMILES strings stand for the structures. Among all 16,000 compounds or so, about 4,000 (25%) were called active. Inconclusive results (about 26%) are left out. These entries were drawn from the full list. Values without a mark were called inactive. Calls follow the shape of the dose curve; as a rule, active = well fitted curve in the direction sought with a large enough effect; inconclusive = small, poorly fitted or top-dose-only effect, or effect the other way; inactive = no such curve, though single readings can be large or run the other way.
% is scaled to controls: 0 for no effect and ±100 for the full control effect.

The target in the assay is Cytochrome P450 2C9 (Homo sapiens) (UniProt P11712). The assay can be described thus: Cytochrome panel assay with activity outcomes. As to conditions: recombinant CYP, pro-luciferin dealkylation, luminescence, p450-cyp2c9; series mostly up to 57.1 µM.
Cytochrome P450 2C9 (Homo sapiens), sequence (P11712 whole entry, looked up): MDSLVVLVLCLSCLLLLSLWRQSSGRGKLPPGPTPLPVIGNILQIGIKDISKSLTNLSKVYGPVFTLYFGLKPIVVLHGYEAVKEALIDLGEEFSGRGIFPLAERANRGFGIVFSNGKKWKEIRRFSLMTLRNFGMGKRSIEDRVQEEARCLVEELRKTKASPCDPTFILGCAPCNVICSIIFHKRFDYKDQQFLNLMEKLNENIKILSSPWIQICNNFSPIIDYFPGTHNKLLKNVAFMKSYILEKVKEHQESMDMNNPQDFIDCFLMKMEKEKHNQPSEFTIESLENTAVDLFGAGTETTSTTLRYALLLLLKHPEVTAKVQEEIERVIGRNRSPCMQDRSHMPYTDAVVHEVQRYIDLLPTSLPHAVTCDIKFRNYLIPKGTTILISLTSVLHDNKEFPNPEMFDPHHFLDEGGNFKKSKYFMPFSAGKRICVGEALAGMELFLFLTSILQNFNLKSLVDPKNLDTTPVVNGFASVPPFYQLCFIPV
Take `CCOc1cc(S(=O)(=O)N(Cc2ccccc2)Cc2ccccc2)c(OCC)cc1-n1cnnn1`: the AC50 (commonly the concentration giving half of the maximal activity seen) is 7.94 µM (active).

Consider `Nc1nc2c(c(=O)[nH]1)CN(CCCN1CCOCC1)CN2`, for which the activity, negative = inhibition was 11% [at 11.4 µM].

As for `Clc1ccccc1-c1nc(-c2ccccc2)n[nH]1`, the AC50 is 28.2 µM (active).

Regarding `CC(=O)N1CCC[C@@]2(CCN(c3ccncc3)C2)C1`, the AC50 entry is “inactive”.

Regarding `c1ccc(CCNc2ccccn2)nc1`, the activity, negative = inhibition was -7.63% [at 11.4 µM].

Take `COC(=O)[C@@H]1C[C@H]1[C@@H](NC(=O)c1cccnc1)c1ccccc1`: the AC50 result was “inactive”.

Take `COc1cccc(C(c2c(C)[nH]n(-c3ccccc3)c2=O)c2c(C)[nH]n(-c3ccccc3)c2=O)c1O`: the AC50 entry is “inactive”.

As for `COc1cc2nc(SCc3ccc(Cl)cc3Cl)n(Cc3cccs3)c(=N)c2cc1OC`, the AC50 is 2.51 µM (active).

Take `CC12CC[C@@H]3c4ccc(OP(=O)(O)O)cc4CCC3C1CCC2=O` (some centres undefined): the activity, negative = inhibition was 15.4% [at 11.4 µM].

Regarding `O=C(Cc1ccccc1)Nc1nc2ccc(Cl)cc2c2nc(-c3ccco3)nn12`, the AC50 was 3.16 µM (active).

As for `C[C@@H]1CCCC(CC(=O)O)(CC(=O)O)C1`, the activity, negative = inhibition was 9.77% [at 11.4 µM].

Regarding `COc1cccc(Nc2ncc3nc(-c4ccccc4)c(=O)n(C)c3n2)c1`, the AC50 result is “inactive”.

Take `COc1cccc(Cn2c(=O)cnc3cnc(N(C)C)nc32)c1`: the concentration at half-maximal activity (AC50) was 12.6 µM (active).

Consider `Cc1cccc(N(CC(=O)NCCSCc2ccco2)S(=O)(=O)c2ccccc2)c1`, for which the half-maximal activity concentration (AC50) was 4.47 µM (active).

In the case of `CCOC(=O)c1c(NC(=O)C2C3CCC(O3)C2C(=O)O)sc(C)c1-c1ccc(C)cc1` (centres undefined), the AC50 result was “inactive”.

With `O=C(Nc1ccc(C(=O)Nc2ccc(C(=O)Nc3ccc(S(=O)(=O)O)c4cc(S(=O)(=O)O)cc(S(=O)(=O)O)c34)cc2)cc1)Nc1ccc(C(=O)Nc2ccc(C(=O)Nc3ccc(S(=O)(=O)O)c4cc(S(=O)(=O)O)cc(S(=O)(=O)O)c34)cc2)cc1`, the AC50 entry is “inactive”.

As for `NS(=O)(=O)c1cc(C(=O)O)c(Cl)c([N+](=O)[O-])c1Cl`, the activity, negative = inhibition was 8.24% [at 11.4 µM].

As for `COc1ccccc1-c1cncnc1-n1ccnc1`, the activity, negative = inhibition is -14.3% [at 2.29 µM].

On to `COC(=O)[C@@]1(Cc2ccc(F)cc2)[C@H]2c3cc(C(=O)N(C)C)n(Cc4ccc(C)c(F)c4F)c3C[C@H]2CN1C(=O)c1ccccc1`, for which the concentration at half-maximal activity (AC50) was 25.1 µM (active).

Take `CC1=CC(=O)N(c2cccc(C(F)(F)F)c2)C1c1ccc(Cl)cc1` (centres undefined): the AC50 is 12.6 µM (active).

For the compound `C[C@@H](CCCCC(=O)Nc1ccc(C(F)(F)F)cc1)NCCc1cnc[nH]1`, the concentration at half-maximal activity (AC50) is 7.94 µM (active).

On to `COc1ccc2[nH]cc(CCNc3cc(-c4cccnc4)ncn3)c2c1`, for which the activity, negative = inhibition was -3.3% [at 2.29 µM].

`N#Cc1cccc(-c2cc(NCc3ccccc3)ncn2)c1`: the activity, negative = inhibition was 10.6% [at 2.29 µM].

Take `Nc1nc(SCc2ccccc2[N+](=O)[O-])c2[nH]cnc2n1`: the activity, negative = inhibition was -28.6% [at 11.4 µM].

Regarding `CC(=O)NCCNc1ccnc(-c2ccccc2C(F)(F)F)n1`, the activity, negative = inhibition is 9.95% [at 2.29 µM].

`c1ccc(-c2ccc(N3CCCC4(CCNCC4)C3)cc2)cc1`: the AC50 is 25.1 µM (active).

On to `Cc1ccc(CS(=O)(=O)CCC(=O)NCCN2CCCC2)cc1`, for which the AC50 entry is “inactive”.

Turning to `c1cnc(Nc2nc(-c3ccc4ccccc4c3)cs2)nc1`, the AC50 result was “inactive”.

Regarding `COc1cccc(CNCCNC(=O)c2nonc2N)c1`, the AC50 result was “inactive”.

Turning to `CC(C)CO/N=C1/[C@H]2O[C@@H]2[C@@H](O)[C@H]2[C@H]1CCn1c(=O)n(C)c(=O)n12`, the activity, negative = inhibition is -1.24% [at 11.4 µM].

As to `CCOc1cc(/C=N/n2cnnc2)c(Br)cc1O`, the half-maximal activity concentration (AC50) was 10 µM (active).

Consider `O=C(Nc1ccc2nc(SCc3ccc(Cl)cc3)sc2c1)c1ccccc1C(=O)N1CCOCC1`, for which the AC50 entry was “inactive”.

Turning to `Cc1ccc(C)c(N2CCN(C(=O)c3ccc4nc(-c5ccco5)c(-c5ccco5)nc4c3)CC2)c1`, the concentration at half-maximal activity (AC50) is 7.08 µM (active).

As for `O=C(OCc1ccc(Cl)cc1Cl)c1cccnc1Cl`, the AC50 was 17.8 µM (active).

As for `NC(=O)CC(c1ccccc1)c1ccco1` (centres undefined), the AC50 result was “inactive”.

Consider `CN(C)c1ccc(NC(=O)c2cccc(N3C(=O)C4C5C=CC(C5)C4C3=O)c2)cc1` (centres undefined), for which the AC50 result is “inactive”.

As for `CC(C)=CCC/C(C)=C/CO/N=C1/C[C@@H](O)[C@@H](O)[C@@H]2[C@@H]3C(=O)N(C4CCCCC4)C(=O)[C@H]3CC[C@H]12`, the activity, negative = inhibition was -5.92% [at 11.4 µM].

For the compound `CCC(=O)OCc1c(C(F)(F)F)nn(C)c1Sc1ccc(F)cc1`, the AC50 is 10 µM (active).

As for `C=C(C)CN(CC#N)CC(=C)C`, the activity, negative = inhibition is 11% [at 11.4 µM].

On to `COc1ccc2nc(SCC(=O)Nc3ccc4c(c3)OCCO4)[nH]c2c1`, for which the AC50 was 2.24 µM (active).

On to `COc1ccc(NC(=S)N2CCN(C/C=C/c3ccccc3)CC2)cc1OC`, for which the AC50 entry is “inactive”.

Turning to `Cc1ccc(S(=O)(=O)/N=C2/NC(=O)/C(=C/c3cccnc3)S2)cc1`, the half-maximal activity concentration (AC50) is 0.0794 µM (active).

Regarding `COc1cccc(OC)c1/C(O)=C(\C#N)c1nc2ccccc2[nH]1`, the AC50 is 11.2 µM (active).

Take `CCOC(=O)CCCN`: the activity, negative = inhibition was 4.7% [at 11.4 µM].

For `CCOC(=O)c1cnn(CCOC(=O)C(C)(C)C)c1NC(=O)C(C)(C)C`, the AC50 entry is “inactive”.

`O=c1c(-c2ccc(F)cc2)nc2cnc(N3CCOCC3)nc2n1Cc1cccs1`: the AC50 entry was “inactive”.

As to `COc1ccc(OC)c2[nH]c(=O)c(CCNC(=O)c3ccc(S(=O)(=O)N4CCCC4)cc3)cc12`, the half-maximal activity concentration (AC50) is 11.2 µM (active).

Regarding `CC(C)c1cc(CN(C)C)c(O)c(C(C)(C)C)c1`, the activity, negative = inhibition is 1.03% [at 11.4 µM].

For `CC[N+](CC)(CC)CCOc1cccc(OCC[N+](CC)(CC)CC)c1OCC[N+](CC)(CC)CC`, the AC50 entry is “inactive”.

For `N=C(N)SCCc1cnc[nH]1`, the AC50 result is “inactive”.

As for `Cc1ccc(C)c(C(=O)CN2C3=NCCCN3c3ccccc32)c1`, the AC50 result is “inactive”.

As for `CN1CCc2cc(NC(=O)Nc3cccnc3)ccc21`, the AC50 entry is “inactive”.

Take `COc1ccc(CC(=O)O/N=C(\N)Cc2ccc(OC)cc2)cc1`: the AC50 entry is “inactive”.

As for `CCS(=O)(=O)c1ccc(C(=O)Nc2ccccc2)c(Cl)c1Cl`, the concentration at half-maximal activity (AC50) is 10 µM (active).

For `Cc1ccc(-c2cnc(NC(=O)CCC(=O)N3CCCCC3)n2C)cc1`, the AC50 entry was “inactive”.

As to `CCOC(=O)c1c(C)oc2c1c(C=NC1CCS(=O)(=O)C1)c(O)c1ccccc12` (centres undefined), the AC50 result is “inactive”.

For `CC(=O)C1=C(NC(=O)c2ccc(F)cc2)CC2C1C2(C)C` (centres undefined), the concentration at half-maximal activity (AC50) is 3.55 µM (active).

`CNc1ccnc(-c2ccccc2C)n1`: the activity, negative = inhibition was 24.5% [at 2.29 µM].

`c1cc(CNCCCN2CCOCC2)ccn1`: the AC50 result was “inactive”.

Regarding `Cc1nnc(NS(=O)(=O)c2ccc(N)cc2)s1`, the AC50 result was “inactive”.

On to `CC(C)n1nnnc1SCC(=O)NCCc1ccccc1`, for which the AC50 was 15.8 µM (active).

For the compound `CC(C)CN1CCC2(CC1)CCN(C(=O)c1cccn1C)CC2`, the AC50 entry is “inactive”.

Regarding `CC(C)NC[C@@H](O)COc1cccc2ccccc12`, the AC50 entry was “inactive”.

As for `O=c1c(-c2ccc(F)cc2)nc2cnc(N3CCNCC3)nc2n1-c1ccccc1`, the AC50 entry is “inactive”.

With `COCCNc1nc(-c2ccccc2Cl)nc2ccccc12`, the activity, negative = inhibition is 0.695% [at 2.29 µM].

With `CN(C)c1ccc(-c2cc(NCc3ccccc3)ncn2)cc1`, the activity, negative = inhibition was -5.31% [at 2.29 µM].

As for `Cc1sc(NC(=O)C2CCCCC2)c(C#N)c1-c1ccccc1`, the concentration at half-maximal activity (AC50) is 15.8 µM (active).

Take `C=C(NC(=O)C(=C)NC(=O)c1csc(C2=N[C@@H]3c4csc(n4)[C@@H]4NC(=O)c5csc(n5)[C@@H]([C@](C)(O)[C@H](C)O)NC(=O)[C@@H]5CSC(=N5)/C(=C/C)NC(=O)[C@@H]([C@H](C)O)NC(=O)c5csc(n5)[C@]3(CC2)NC(=O)[C@@H](C)NC(=O)C(=C)NC(=O)[C@@H](C)NC(=O)[C@@H]([C@@H](C)CC)N[C@H]2C=Cc3c([C@H](C)O)cc(nc3[C@@H]2O)C(=O)O[C@H]4C)n1)C(N)=O`: the AC50 result was “inactive”.

Take `CC(=O)c1c(C(C)=O)c(C)n(NC(=O)c2ccncc2)c1C`: the AC50 is 1.58 µM (active).

Take `O=c1c(-c2cc(F)cc(F)c2)nc2cnc(N3CCOCC3)nc2n1C[C@H]1CCCO1`: the AC50 result was “inactive”.

As to `CCCCOC(OCCCC)[C@H](O)CSc1ccc2ccccc2c1`, the half-maximal activity concentration (AC50) is 2 µM (active).

Take `O=C(c1ccncc1)N1CCC2(CC1)CN(c1ncccn1)C2`: the AC50 entry is “inactive”.

Take `CS(=O)(=O)N1CCCC(C(=O)N2CCc3ccccc3C2)C1` (centres undefined): the AC50 result was “inactive”.

For the compound `O=P(O)(O)CCP(=O)(c1ccccc1)c1ccccc1`, the AC50 entry was “inactive”.

On to `COCCCNCC(=O)c1c(N)n(Cc2ccccc2)c(=O)n(C)c1=O`, for which the AC50 result was “inactive”.

Regarding `CC(C)(C)NC[C@H](O)COc1cccc2c1CCCC2=O`, the AC50 entry is “inactive”.

`CCCCOC(=O)Nc1nc2ccccc2s1`: the AC50 result was “inactive”.

Regarding `Cc1ccc(NC(=O)/C(=C\c2ccc3c(c2)OCO3)NC(=O)c2ccco2)cc1`, the AC50 is 3.55 µM (active).

With `O=C(/C=C/c1ccc2ccccc2c1)c1ccoc1`, the AC50 entry was “inactive”.

As to `Cc1c(C(=O)O)nc(/C=C\C(=O)O)[nH]c1=O`, the activity, negative = inhibition was -11.9% [at 11.4 µM].

In the case of `COC(=O)c1c(NC(=O)c2ccco2)sc2c1CCC2`, the half-maximal activity concentration (AC50) was 2.82 µM (active).

For `CC(=O)OCC1=C(C(=O)O)N2C(=O)[C@@H](NC(=O)Cc3cccs3)[C@@H]2SC1`, the AC50 result is “inactive”.

Consider `COc1ccc(S(=O)(=O)N2CC3C4C=CC(C4)C3C2)cc1` (centres undefined), for which the AC50 was 14.1 µM (active).

For the compound `CCOC(=O)COc1cc(OCC(=O)OCC)c2c(=O)cc(-c3ccccc3)oc2c1`, the AC50 was 8.91 µM (active).

Turning to `COc1ccc(CCNC(=O)CC(NS(=O)(=O)c2ccc(NC(C)=O)cc2)C(C)C)cc1OC` (centres undefined), the half-maximal activity concentration (AC50) was 2.51 µM (active).

In the case of `O=C(c1ccc(CN2CCc3ccccc3C2)cc1)N1CCc2ccccc2C1`, the AC50 result is “inactive”.

For `CN(Cc1ccco1)c1cc(-c2ccccc2C(F)(F)F)ncn1`, the activity, negative = inhibition was 9.45% [at 2.29 µM].

As to `Cc1noc(C)c1-c1cc(NCc2ccccc2)ncn1`, the activity, negative = inhibition is 24.9% [at 2.29 µM].

As for `O=C(N/N=C/C1C(c2ccccc2)C1(Cl)Cl)c1cccc(Br)c1` (centres undefined), the concentration at half-maximal activity (AC50) was 2 µM (active).

As to `COc1ccc(N2C(=O)NC3CC2(C)Oc2ccccc23)cc1OC` (centres undefined), the AC50 entry is “inactive”.

As to `Cc1cc(/C=N/n2cnnc2)c(C)n1-c1ccc(OCc2ccccc2F)cc1`, the half-maximal activity concentration (AC50) was 4.47 µM (active).

Turning to `CO[C@@H]1COC(=O)C/C=C\[C@H](C)COC(=O)[C@H](C)NC(=O)C/C=C\[C@H]1C`, the activity, negative = inhibition was -7.79% [at 11.4 µM].

`CSc1nc(NC2CCCC2)c([N+](=O)[O-])c(NC2CCCC2)n1`: the AC50 is 2 µM (active).

Take `Fc1ccccc1NC(=S)NCCc1ccccc1`: the AC50 was 7.94 µM (active).

For the origin of these results see PubChem BioAssay AID1851 (National Center for Advancing Translational Sciences (NCATS), 2009).
